# Results taken from PubChem BioAssay (NCATS).
# Results filed as inconclusive are left out. A number with no mark means an inactive call. Activity calls are given as the source filed them. Calls come from the whole dose curve; as a rule, active = well fitted activation curve with a large enough effect; inconclusive = small, poorly fitted or top-dose-only effect; inactive = flat fitted curve, though single readings scatter.
# Experiment: Validation screen for small molecules that induce DNA re-replication in MCF 10A normal breast cells (AID 463097); note: nearly all actives have a fitted effect of over 60% in size; for re-replication induction: 0% is about no effect
# Conditions: MCF 10A cells, DNA re-replication phenotype imaging; series mostly up to 46.1 µM; re-replication induction: at the top concentration
# Outline: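 250 MCF 10A cells/well; compound pin-transferred; 48 hr, 37 C, 5% CO2; Hoechst 40 min; imaged 405/500-530 nm. Hits = more high-intensity nuclei.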
# Potency is the fitted concentration of half-maximal effect.
SMILES,re-replication induction,Potency
CC(=O)NBr,-3.43%,–
CN1CCc2cccc(Cl)c2CC1,-1.08%,–
CN(C(=O)Cc1ccc(Cl)c(Cl)c1)C(CN1CCCC1)c1cccc(OCC(=O)O)c1 (centres undefined),-2.83%,–
C[C@@H]1O[C@H](C[N+](C)(C)C)CS1,-2.15%,–
CCCN(CCC)C1CCc2cccc(O)c2C1 (centres undefined),1.88%,–
C[C@H](Cc1ccc2c(c1)OC(C(=O)O)(C(=O)O)O2)NC[C@H](O)c1cccc(Cl)c1,-2.92%,–
CC(Cc1ccc(OCC(=O)O)cc1)NCC(O)c1cccc(Cl)c1 (centres undefined),-1.62%,–
NCCc1ccc(S(=O)(=O)F)cc1,-0.558%,–
Clc1ccc(N2CC3CCC(C2)N3)nn1,-10.6%,–
NC(=O)c1cc(N2CC2)c([N+](=O)[O-])cc1[N+](=O)[O-],-0.453%,–
O=S1(=O)N(CCN2CC=C(c3c[nH]c4cc(F)ccc34)CC2)c2cccc3c2N1CCC3,–,14.1 µM (active)
NC(Cc1ccc(N(CCCl)CCCl)cc1)C(=O)O (centres undefined),19.2%,–
N[C@@H](CCl)C(=O)O,0.766%,–
NC(N)=NOCC[C@H](N)C(=O)O,9.87%,–
